Only some compounds are listed: those with a hit (about 19% of all), similar ones and a draw of the others.
uPA generation = blocks generation of uPA at the cell surface; actives 0.31% (n = 330,000); AID 540303; Potency, µM (titrated, usually from 38.3 µM), without a hit: top-dose activity change, negative = inhibition, hits mostly inhibitors; cell surface uPA generation assay, qHTS; active = well fitted inhibition curve with a large enough effect; inconclusive = small, poorly fitted or top-dose-only effect; inactive = no such curve, though single readings can be large or run the other way; tested in mouse RAW 264.7 cells; also: potency is read from the fitted curve at half-maximal effect; nearly all actives have a fitted effect of over 55% in size
IL1B secr inh = blocks inflammasome-driven IL-1 beta release | THP-1 LPS/ATP IL-1B secretion, AlphaLISA, 16 h; hits give low values | activity change, % at 57.5 µM | actives 4.7% (n = 360,000) | AID 743279; in the data active = activity change below about -50%; inconclusive = mostly about -30% to -49%
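Secreted IL-1B measured by AlphaLISA bead assay after 16 h compound exposure of THP-1 cells; compounds (final up to 57.5 uM) added 1 h before LPS (250 ng/mL) and ATP (1.25 mM) stimulation; lower signal means less secretion.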
TDP1 cell noCPT = qHTS for Inhibitors of human tyrosyl-DNA phosphodiesterase 1 (TDP1): qHTS in cells in absence of CPT. actives 15% (n = 420,000). Potency, µM (highest dose often 46.2 µM), for the others: at the top dose activity change, negative = growth inhibition, hits mostly inhibitors. DT40 Tdp1-/- hTDP1 cells, no CPT, ATP luminescence, 48 h; also: potency is read from the fitted curve at half-maximal effect; nearly all actives have a fitted effect of over 55% in size
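A cellular qHTS used chicken DT40 cells lacking endogenous Tdp1 but carrying stably transfected human TDP1. Compounds were applied without camptothecin, and cell growth kinetics were judged by ATP-dependent luminescence after ≥48 hr.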
TDP1 cell CPT = DT40-hTDP1 cell growth loss with CPT. chicken DT40 Tdp1-/-;hTDP1 cells + 20 nM CPT, ATP luminescence, 48 h. Potency, µM (doses to about 46.2 µM), without a hit: top-dose activity change, negative = growth inhibition, hits mostly inhibitors. actives 12% (n = 420,000). AID 686979; also: potency is read from the fitted curve at half-maximal effect; nearly all actives have a fitted effect of over 55% in size
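Chicken DT40 Tdp1-/- cells stably complemented with human TDP1 were seeded at 400 cells/well in medium containing 20 nM camptothecin, exposed to pin-transferred compounds, and grown at 37 °C for at least 48 hr. Viability was read as ATP luminescence.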
HT1080 IDH1KD tx = toxicity to HT-1080 IDH1 knockdown cells (counter line); actives 2% (n = 360,000); Potency, µM (series often up to 46.1 µM), inactives show at the top dose activity, negative = toxicity, hits mostly cytotoxic; HT-1080 IDH1 knockdown viability, ATP luminescence, 48 h; AID 686971;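 also: potency is read from the fitted curve at half-maximal effect; 0% = DMSO wells and -100% = cell-free medium wells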
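Luminescent ATP read-out (CellTiter-Glo, 10 min at room temperature) after 48 h compound exposure at 37 °C gave viability of IDH1-knockdown HT-1080 cells. Activity was normalised to DMSO and cell-free wells, then fitted as concentration-response curves.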
HT1080NT lethal = kills 2HG-producing HT-1080-NT fibrosarcoma cells. Potency, µM (titrated, usually from 46.1 µM), inactives show top-dose activity, negative = less viability, actives largely listed as cytotoxic. AID 686970. actives 1.6% (n = 360,000). HT-1080-NT fibrosarcoma viability, CellTiter-Glo ATP luminescence, 48 h;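 also: NT is the 2HG producing partner of a matched IDH1 knockdown line; potency is read from the fitted curve at half-maximal effect; 0% = DMSO-treated cells and -100% = media-only wells without cells; nearly all actives have a fitted effect of over 55% in size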
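Read-out is CellTiter-Glo luminescence after 10 minutes at room temperature, following 48 hours' compound treatment of HT-1080-NT cells (750 cells/well, RPMI, 5% FBS, 37 degrees C).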
Numbers without * were called inactive; i = inactive; ? = inconclusive; . = no result given; ! = not confirmed by another sample; [ ] = remark or other dose. Unless noted, calls follow the shape of the dose curve; as a rule, active = well fitted curve in the direction sought with a large enough effect; inconclusive = small, poorly fitted or top-dose-only effect, or another doubt; inactive = no such curve, though single readings can be large; an effect the other way counts as inactive or inconclusive. Unless noted, % is scaled to controls: 0 for no effect and ±100 for the full control effect.

SMILES	uPA generation	IL1B secr inh	TDP1 cell noCPT	TDP1 cell CPT	HT1080 IDH1KD tx	HT1080NT lethal
O=C(Cc1cccs1)NNC(=S)NC(=O)c1ccccc1	2.2%	0.0	14.6µM*	?	-15.4%	-1.0%
COc1ccc2oc(=O)c(-c3csc(Nc4cccc(O)c4)n3)cc2c1	-1.2%	-79.3*	16.4µM*	?	?	?
COc1ccc(C(=O)Nc2ccc(S(=O)(=O)N3CCCC3)cc2)cc1	1.6%	-3.6	-29.4%	-14.0%	0.4%	0.1%
COc1ccccc1N1Cc2ccccc2C1	2.3%	19.0	16.4µM*	25.9µM*	-0.3%	-3.4%
COc1ccc(C(=O)/C=C/c2ccccc2F)c(OC(=O)c2ccc([N+](=O)[O-])cc2)c1	-10.2%	-101.2*	13µM*	23.1µM*	-29.0%	-4.6%
O=C(C1CC(=O)N(C2CCCC2)C1)N1CCN(c2ccccc2)CC1 (centres undefined)	-2.4%	i	-0.1%	-5.6%	26.8%	16.8%
Cc1cc(C)cc(NS(=O)(=O)c2ccc(NC(=S)NC(=O)c3ccc(Br)o3)cc2)c1	-9.6%	-8.4	16.4µM*	16.4µM*	?	?
Cc1ccc(-n2nc3c(=O)n(CCCC(=O)NCc4ccccc4C)nc(C)c3c2C)cc1	?	-25.3	20.6µM*	20.6µM*	8.4%	-8.5%
CC(=O)N1CCCc2cc(S(=O)(=O)N(C)CC(=O)Nc3ccc(F)c(Cl)c3)ccc21	.	.	20.6µM*	10.3µM*	.	.
Cc1cc(C)n(C(=O)/C(C#N)=N/Nc2cc(Cl)cc(Cl)c2)n1	-11.8%	-27.7	2.59µM*	3.26µM*	-16.4%	-26.5%
COc1ccc2oc(C(=O)OCC(=O)N3CCC(C)CC3)c(C)c2c1	-5.0%	-55.3*	-15.9%	?	-2.5%	-1.3%
COc1ccc(CN2CCOCCOCCN(Cc3ccc(OC)cc3)CCOCCOCC2)cc1	9.3%	-24.7	29.1µM*	?	-17.8%	-23.7%
Cc1cc(C)cc(NC(=O)CCC(=O)N2CCSc3ccccc32)c1	-24.3%	3.4	18.4µM*	?	0.3%	-1.2%
O=C(NCC(c1ccccc1)c1ccccc1)c1nn(-c2ccccc2F)nc1CO	.	.	?	-16.9%	.	.
OC[C@@H]1[C@@H](c2ccc(F)cc2)C(c2cccc(Cl)c2)=NN1c1ccccc1	-0.4%	?	23.1µM*	20.6µM*	-21.5%	-20.9%
C#CCOCCOCCOCCNc1nc(N2CCN(C(=O)CCCCCCCCCCNC(=O)Cn3cc(CCCCCN)nn3)CC2)nc(N2CCN(C(=O)CCCCCCCCCCNC(=O)[C@H]([C@@H](C)CC)n3cc(CCCCCN)nn3)CC2)n1	-25.7%	-105.7*	?	23.1µM*	?	?
CCOc1ccc(C(=O)NC(=S)Nc2cccc(S(=O)(=O)NC3=NCCC3)c2)cc1	-11.9%	0.0	0.82µM*	0.82µM*	1.03µM*	0.461µM*
Cc1cc(C)cc(NC(=O)C[n+]2ccccc2)c1	1.1%	3.1	-22.4%	-11.0%	-5.7%	-2.2%
CCN(c1ncnc2c1c(-c1ccccc1)cn2-c1ccccc1)C1CCCCC1	.	.	-0.3%	-19.5%	.	.
N#CC(c1ccccc1)c1ccc2c(C(F)(F)F)cc(C(F)(F)F)nc2n1 (centres undefined)	6.1%	-82.6*	18.4µM*	13µM*	-4.2%	-14.3%
CN(C)S(=O)(=O)c1ccc(C(=O)N2CCC(c3nc4ccccc4o3)CC2)cc1	-5.3%	4.7	?	-29.4%	-9.9%	-4.8%
Clc1ccc(-c2noc3c2-c2nc(Cc4cccc5ccccc45)sc2CC3)cc1	-6.8%	4.4	10.7%	2.2%	-3.9%	-0.6%
COc1ccccc1N1CCN(C(=O)Cn2cnc3onc(-c4ccc(F)cc4)c3c2=O)CC1	.	.	23.1µM*	?	.	.
CC1(C)Cc2c(C#N)c(N)n(-c3ccccc3)c(=S)c2CO1	-2.5%	.	-21.5%	2.3%	-2.6%	0.7%
CCc1nc2c(OCC(=O)c3ccc(F)cc3)cccn2c1N(C)C(=O)COc1ccccc1	.	-15.0	20.6µM*	?	1.9%	-18.6%
SMILES	uPA generation	IL1B secr inh	TDP1 cell noCPT	TDP1 cell CPT	HT1080 IDH1KD tx	HT1080NT lethal
O=[N+]([O-])c1ccc(Cc2ccccn2)c([N+](=O)[O-])c1	-10.5%	15.4	-26.9%	?	1.8%	0.0%
CCN1CCc2c(C#N)c(NCc3ccccc3)nc(N(CC)CC)c2C1	5.0%	-10.8	18.4µM*	?	?	?
CCC(NC(=O)OCc1ccccc1)C(=O)Oc1ccc2ccc(=O)oc2c1 (centres undefined)	-0.6%	6.3	?	?	9.9%	4.4%
C/C(=C\c1ccco1)C1C(C#N)=C(N)Oc2n[nH]c(-c3ccc(C)cc3)c21 (centres undefined)	-26.0%	-5.4	?	16.4µM*	?	?
CCCc1nnc(NC(=O)c2cc(=O)c3cc(C)c(C)cc3o2)s1	.	.	-19.5%	3.6%	.	.
CC1=NN(c2ccccc2)C(=O)/C1=C/c1ccc(Cl)cc1	5.6%	13.0	?	-44.7%	1.0%	6.6%
CCOc1ccc(-c2cc(C(=O)NCc3ccc(OCC)c(OC)c3)[nH]n2)cc1	.	.	-24.7%	-0.4%	.	.
O=C(c1cnccn1)N1CCC2(CCCN(c3ccncc3)C2)CC1	.	.	-12.2%	2.4%	.	.
O=C(NCc1ccccc1)Nc1cccn(Cc2ccccc2)c1=O	-2.2%	-9.1	-0.7%	1.4%	-2.0%	0.7%
COC(=O)c1cccc(/C=N/NC(N)=S)c1O	?	-25.5	0.259µM*	0.184µM*	8.3%	?
COC(=O)CN1C(=S)N(c2ccc(Cl)cc2)C(=O)C1CC(=O)Nc1ccccc1 (centres undefined)	2.0%	0.0	-16.5%	-15.5%	9.4%	8.3%
NC1=NC[C@H](c2ccccc2)N1CC1CCCCC1	2.8%	-53.7*	16.4µM*	13µM*	5.1%	-18.9%
Ic1ccc(Nc2nc(NCCN3CCOCC3)nc(N3CCOCC3)n2)cc1	.	.	2.82µM*	5.01µM*	.	.
CCc1ccccc1N(C)C(=O)CCc1nc(-c2ccc(C)cc2)no1	-3.1%	30.3	?	?	-0.7%	-1.3%
COCCN1Cc2cccc(C(=O)Nc3ccc(C)cc3C)c2C1=O	.	.	-19.3%	-16.6%	.	.
Cc1sc(-n2c(C)cc(/C=C3\SC(=S)NC3=O)c2C)c(C#N)c1C	-11.5%	24.0	-27.5%	?	11.2µM*	12.6µM*
COc1ccc(-c2cn3c(C)c(C(=O)N4CCN(c5ccccc5F)CC4)sc3n2)cc1	10.0%	53.1	18.4µM*	23.1µM*	-9.7%	-24.8%
Cc1ccc(C(=O)NNc2c3ccccc3nc3ccccc23)cc1	1.7%	-97.9*	10.3µM*	13µM*	?	-13.6%

Screening results deposited in PubChem BioAssay by National Center for Advancing Translational Sciences (NCATS).
